High-throughput results: PubChem, The Scripps Research Institute Molecular Screening Center
This is a sample that favours compounds with a hit; in the whole collection about 3.5% have one here.
GPR151 ag = human GPR151 activation; Q8TDV0; PathHunter beta-arrestin GPR151 cells, luminescence; activation, % at 11.2 µM; actives 1% (n = 650,000); AID 1508602; in the data active = activation above about 4.9%
TEAD-YAP inh = TEAD-YAP interaction inhibition; HEK-TIYL cells, TEAD-Gal4/YAP UAS-luciferase luminescence; inhibition, % at 9.12 µM; actives 1.4% (n = 640,000); AID 1259422; in the data active = inhibition above about 32%
FBW7 activator = activators of human E3 ligase FBW7; AlphaScreen FBW7–phospho-cyclin E peptide binding, activator screen; actives 0.13% (n = 650,000); normalized activity (activation), % at 26.1 µM; AID 1259310; Q969H0; in the data active = normalized activity above about 1.9%;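 also: purified mutant Fbw7 with reduced substrate affinity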
Target sequence (Q969H0 whole entry, looked up): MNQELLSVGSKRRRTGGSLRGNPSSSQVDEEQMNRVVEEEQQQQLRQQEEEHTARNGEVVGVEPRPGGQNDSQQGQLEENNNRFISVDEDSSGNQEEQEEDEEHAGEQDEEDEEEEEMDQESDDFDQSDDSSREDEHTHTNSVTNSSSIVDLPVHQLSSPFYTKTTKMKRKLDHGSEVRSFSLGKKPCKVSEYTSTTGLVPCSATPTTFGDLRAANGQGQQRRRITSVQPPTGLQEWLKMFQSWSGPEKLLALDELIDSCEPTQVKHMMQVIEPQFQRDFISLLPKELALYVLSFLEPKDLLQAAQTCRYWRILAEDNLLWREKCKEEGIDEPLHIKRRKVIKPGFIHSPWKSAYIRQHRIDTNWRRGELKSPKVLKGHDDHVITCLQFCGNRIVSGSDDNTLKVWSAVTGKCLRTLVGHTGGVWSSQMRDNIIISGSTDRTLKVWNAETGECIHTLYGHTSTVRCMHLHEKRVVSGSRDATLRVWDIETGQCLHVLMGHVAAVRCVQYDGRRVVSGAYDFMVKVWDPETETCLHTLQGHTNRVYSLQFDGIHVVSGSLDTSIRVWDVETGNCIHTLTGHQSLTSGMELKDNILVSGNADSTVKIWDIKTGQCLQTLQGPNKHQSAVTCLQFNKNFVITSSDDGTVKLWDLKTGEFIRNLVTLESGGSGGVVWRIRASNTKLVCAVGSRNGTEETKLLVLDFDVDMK
MITF inh = blocks human microphthalmia-associated transcription factor | inhibition, % at 2.6 µM | actives 0.91% (n = 650,000) | AID 1259374 | AlphaScreen MITF homodimerization, bead proximity signal; in the data active = inhibition above about 50%
A number is an active result; n = inactive; ! = not active in a repeat.

SMILES	GPR151 ag	TEAD-YAP inh	FBW7 activator	MITF inh
O=C(c1ccc(Cl)cc1)c1cc([N+](=O)[O-])ccc1N1CCOCC1	n	53	n	n
COCCN1C(C)=CC(=C2C(=O)NC(=S)NC2=O)C=C1C(F)(F)F	n	45.3	n	n
O=C(Nc1cccc(-n2cnnn2)c1)C1CCCN(Cc2cc3ccccc3o2)C1 (centres undefined)	n	41	n	n
COc1ccc(Cl)cc1C(=O)Nc1c2c(nn1-c1ccccc1C)CS(=O)(=O)C2	n	n	n	n
CCCOCc1cc(CN2CCCCC2)c(O)c2ncccc12	n	71	n	106
CC(C)Cc1cc(C(=O)Nc2cccc(Cl)c2)no1	n	n	n	n
Cc1ccc2[nH]c3c(c2c1)CCNC31CCN(C(=O)N[C@@H](C)c2ccccc2)CC1	n	n	n	n
CC(=O)Oc1cccc(N2Cc3ccccc3C2=O)c1	n	73	n	n
CNC(=S)N(CCc1nc2ccccc2[nH]1)C1CCCC1	n	n	n	n
CCC(C)Nc1c(-c2ccccc2)c(=O)c1=O (centres undefined)	n	n	n	n
COc1ccc(/C(C)=N/Nc2ccc(C(=O)O)cc2)c(OC)c1	n	48	n	n
CCN(CC)CCn1c2ccccc2c2nc3ccccc3nc21	n	76.0	n	n
NC(=O)SCC(=O)Nc1cc(Cl)ccc1Cl	n	n	n	n
CC(=O)c1ccc(NC(=O)c2ccccn2)cc1	n	87	n	n
N#Cc1ccc(Oc2ccc(N3C(=O)C4C5C=CC(C5)C4C3=O)cc2)cc1C#N (centres undefined)	n	40.4	n	n
Cc1cccc(C(=O)Nc2nc3ccccc3[nH]2)c1	n	32	n	n
Nc1ncnc(N/N=C/c2ccc(C3=CCCC3)s2)c1[N+](=O)[O-]	n	60	n	n
O=C(Cc1cccc2ccccc12)N/N=C/c1ccccc1F	n	n	n	n
CCOc1ccc(/C=C/C(=O)Nc2ccccc2F)cc1	n	91	n	n
CCOC(=O)C1=C(C)N(C2CCCCC2)C(=O)C1(NC(=O)CC(C)C)C(F)(F)F (centres undefined)	n	n	n	n
O=C1c2c(O)cc(O)cc2O[C@H](c2ccc(O)c(O)c2)[C@@H]1O	n	n	n	n
COc1ccccc1COCC(O)CNCCc1ccc(C(F)(F)F)cc1 (centres undefined)	n	n	n	n
Cc1ccsc1C(=O)OCC(=O)c1cc(C)n(C)c1C	n	66	n	n
CN(C)c1cc(-c2nnc(SCc3cccc(C(F)(F)F)c3)n2C)nc(N(C)C)n1	n	n	n	n
COc1ccc2nc3c(cc2c1)c(N)nn3C(=O)c1cc(OC)c(OC)c(OC)c1	n	62	n	n
SMILES	GPR151 ag	TEAD-YAP inh	FBW7 activator	MITF inh
COc1ccc(-c2cc(CC(=O)NC3CCCC3)no2)cc1OC	n	n	n	n
COc1ccccc1-n1c(C)cc(/C=C2\C(=N)N3N=CSC3=NC2=O)c1C	n	75	n	n
CC(=O)NC(c1cccc([N+](=O)[O-])c1)c1ccc2cccnc2c1O (centres undefined)	n	83	n	74
CCOc1c(Br)cc(/C=C2\C(=O)ON=C2C)cc1OC	n	n	n	77.9
COc1ccc(C(=O)Nc2cc(Nc3ccccc3C(N)=O)ccn2)cc1	n	36.7	n	n
CCC1CN(CCNC(=O)CCc2c(C)n[nH]c2C)Cc2cc(OC)ccc2O1 (centres undefined)	n	n	n	n
Cc1ccc(CNC(=O)CSCc2ccc(F)cc2)cc1	n	n	n	n
COc1ccc(NS(=O)(=O)c2ccc(-n3cccn3)cc2)cc1OC	n	40	n	n
O=C(NCCN1CCOCC1)c1cnc(NCc2ccc3c(c2)OCO3)s1	n	n	n	n
N#Cc1cccc(-n2ncc3cc(Nc4ccccc4Cl)ccc32)c1	n	n	2.0	n
COc1cc(CNC2CCCC2)cc(OC)c1	n	n	n	n
Cc1ccc(OCCN2CCOCC2)c(Cl)c1	n	n	n	n
O=C(CCC(=O)Nc1ccc(F)cc1)N/N=C/c1ccc(Br)cc1	n	n	n	n
O=C(Nc1ccc(N2CCOCC2)cc1)c1ccc2nc(Nc3ccc(N4CCOCC4)cc3)sc2c1	n	n	n	n
CC(C)(C)c1ccc(/C=N\NC(=O)c2ccccn2)cc1	n	35	n	n
CCCCNC(=O)C1CCCN1c1nc(C)c2cc(OCC)ccc2n1 (centres undefined)	n	n	n	n
Cc1noc(C)c1NC(=O)N1CCC2(CC1)NCCc1c2[nH]c2ccc(Cl)cc12	n	n	n	n
O=C(CSc1ccc(Sc2ccc(SCC(=O)NC3CC3)cc2)cc1)NC1CC1	n	34	n	n
O=C(N/N=C/c1cc(Cl)ccc1O)c1ccc(F)cc1	n	67	n	n
CCCCC1CN(CC(=O)N2CCCC(C(C)=O)C2)Cc2ccccc2O1 (centres undefined)	n	n	n	n
Cc1cc(S(=O)(=O)Nc2cc(Cl)ccc2O)ccc1F	n	n	n	n
Cc1nc2cc(NC(=O)c3ccc4c(c3)OCCO4)ccc2s1	n	61	n	n
CC1(C)OC(c2ccccc2)=C/C(=C/C=C/C(=O)/C=C(\c2ccccc2)N2CCOCC2)O1	n	n	n	n
FC(F)(F)c1ccc(Cn2cnc3c(Nc4ccc(N5CCOCC5)cc4)nc(-c4ccc(N5CCOCC5)nc4)nc32)cc1	n	n	n	n
CCOc1cc(C2C3=C(CCCC3=O)Nc3nc(-c4ccccc4)nn32)ccc1OCc1ccccc1 (centres undefined)	n	n	n	n
SMILES	GPR151 ag	TEAD-YAP inh	FBW7 activator	MITF inh
COc1cc(/C=C2\NC(=O)N(Cc3ccc(Cl)cc3)C2=O)cc(OC)c1O	n	n	n	n
CCN(CC)S(=O)(=O)c1cccc(C(=O)N/N=C/c2ccc(O)c(O)c2O)c1	n	n	n	61
c1ccc(-c2cn3nc(-c4ccccc4)sc3n2)cc1	n	44	n	n
COc1ccc(/C=C2/C(=O)NC(=O)N(c3ccc(C)cc3)C2=O)c(OC)c1	n	n	n	n
CC1CN(C2CCN(Cc3cc(Br)ccc3O)CC2)CC(C)O1 (centres undefined)	n	n	n	70
COc1cc2c(C(=O)N(C)c3ccccc3C)cn(CC(C)C)c(=O)c2cc1OC	n	n	2.2	n
O=C(NCCn1ccc2ccccc21)c1cc([N+](=O)[O-])ccc1Cl	n	33	n	n
COc1ccccc1NC(=O)NCc1ccncc1	n	n	n	n
Cc1onc(-c2c(Cl)cccc2Cl)c1C(=O)Nc1nc2ccc([N+](=O)[O-])cc2s1	n	49	n	n
O=C1CCCN1CCCNc1nc(Nc2ccc(-n3ccnc3)cc2)nc2c1ncn2-c1ccsc1	n	61	n	n
O=C(Nc1ccccc1C(=O)NCCc1ccccc1)c1ccccc1Cl	n	n	n	n
COc1ccc(-c2nc3cc(N)ccc3o2)cc1	n	n	n	n
O=C(Nc1onc2c1CCCC2)c1ccc2c(c1)OCCO2	n	91	n	n
COc1ccc(N/C=C/C(=O)c2ccc(OC)c(OC)c2)cc1	n	n	n	n
COc1ccc(CC(=O)Nc2nc3c(s2)C(=O)CC(C)(C)C3)cc1	n	n	n	n
CC1=CN2C(=N)/C(=C/c3cc(C)n(-c4ccccc4F)c3C)C(=O)N=C2S1	n	n	n	n
COc1ccc(/C=C2\SC(=Nc3ccc(F)cc3)NC2=O)cc1O	n	52	n	n
Oc1c(C(c2ccc(Br)cc2)N2CCOCC2)ccc2cccnc12 (centres undefined)	n	73	n	n
